Test results from PubChem BioAssay (NCATS).
Records with an inconclusive call do not appear. Where a call stands in place of a potency, no number is given. Unmarked numbers belong to inactive results. Active and inactive are the calls of the source. The call rests on the fitted dose curve; in most records, active means well fitted curve in the direction sought with a large enough effect; inconclusive means small, poorly fitted or top-dose-only effect, or another doubt; inactive means no such curve, though single readings can be large; an effect the other way counts as inactive or inconclusive.

Key:
[1] = target: Rap guanine nucleotide exchange factor 3 (Homo sapiens) (UniProt O95398); experiment: Confirmatory qHTS for antagonist of cAMP-regulated guanine nucleotide exchange factor 3 (EPAC1) (AID 1645880); further: nearly all actives have a fitted effect of over 55% in size; further: potency means the concentration at half of the fitted maximal effect
Sequence of Rap guanine nucleotide exchange factor 3 (Homo sapiens) (O95398 whole entry, looked up): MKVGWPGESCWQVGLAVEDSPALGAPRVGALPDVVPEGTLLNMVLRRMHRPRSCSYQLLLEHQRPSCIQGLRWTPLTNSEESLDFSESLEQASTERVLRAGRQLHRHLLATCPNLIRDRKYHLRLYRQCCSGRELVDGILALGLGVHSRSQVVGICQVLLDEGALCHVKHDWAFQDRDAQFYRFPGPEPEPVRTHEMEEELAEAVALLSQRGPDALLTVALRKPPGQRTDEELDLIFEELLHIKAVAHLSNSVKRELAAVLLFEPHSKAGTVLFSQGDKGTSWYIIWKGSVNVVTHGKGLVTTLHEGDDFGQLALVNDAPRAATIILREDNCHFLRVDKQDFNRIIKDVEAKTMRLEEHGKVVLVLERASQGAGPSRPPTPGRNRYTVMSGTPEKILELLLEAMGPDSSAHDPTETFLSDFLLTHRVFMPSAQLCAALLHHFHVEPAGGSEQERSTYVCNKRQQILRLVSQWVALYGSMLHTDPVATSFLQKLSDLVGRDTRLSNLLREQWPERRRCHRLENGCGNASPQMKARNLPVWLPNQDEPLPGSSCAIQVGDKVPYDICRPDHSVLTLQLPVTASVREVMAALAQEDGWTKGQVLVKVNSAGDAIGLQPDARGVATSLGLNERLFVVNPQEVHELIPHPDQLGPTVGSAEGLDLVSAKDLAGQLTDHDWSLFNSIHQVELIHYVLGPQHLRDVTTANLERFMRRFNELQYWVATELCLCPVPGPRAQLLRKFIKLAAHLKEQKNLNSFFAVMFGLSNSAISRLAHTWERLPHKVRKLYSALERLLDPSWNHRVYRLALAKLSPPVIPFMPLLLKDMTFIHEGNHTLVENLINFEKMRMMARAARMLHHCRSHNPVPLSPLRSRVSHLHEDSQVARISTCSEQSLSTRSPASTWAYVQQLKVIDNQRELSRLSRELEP
Procedure, shortened: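 Nucleotide exchange uses 100 nM EPAC1, 250 nM RAP1B-BODIPY-GDP and 50 uM GDP, with compounds in a concentration-titration series. After 5 min at room temperature, fluorescence (480 nm ex/540 nm em) is read every 5 min for 30 min. Data are normalized to control ATA and DMSO.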

[2] = target: Rap guanine nucleotide exchange factor 3 (Homo sapiens) (UniProt O95398); experiment: Confirmatory qHTS for agonist of cAMP-regulated guanine nucleotide exchange factor 3 (EPAC1) (AID 1645881); further: nearly all actives have a fitted effect of over 75% in size; further: potency means the concentration at half of the fitted maximal effect;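 on activation: EPAC1 catalysed release of BODIPY-GDP from Rap1B seen as fluorescence loss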
[3] = target: Rap guanine nucleotide exchange factor 4 (Homo sapiens) (UniProt Q8WZA2); experiment: Confirmatory qHTS for agonist of cAMP-regulated guanine nucleotide exchange factor 4 (EPAC2) (AID 1645884);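 further: nucleotide exchange releases bodipy-GDP from Rap1 and this lowers its fluorescence; nearly all actives have a fitted effect of over 65% in size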
Sequence of Rap guanine nucleotide exchange factor 4 (Homo sapiens) (Q8WZA2 whole entry, looked up): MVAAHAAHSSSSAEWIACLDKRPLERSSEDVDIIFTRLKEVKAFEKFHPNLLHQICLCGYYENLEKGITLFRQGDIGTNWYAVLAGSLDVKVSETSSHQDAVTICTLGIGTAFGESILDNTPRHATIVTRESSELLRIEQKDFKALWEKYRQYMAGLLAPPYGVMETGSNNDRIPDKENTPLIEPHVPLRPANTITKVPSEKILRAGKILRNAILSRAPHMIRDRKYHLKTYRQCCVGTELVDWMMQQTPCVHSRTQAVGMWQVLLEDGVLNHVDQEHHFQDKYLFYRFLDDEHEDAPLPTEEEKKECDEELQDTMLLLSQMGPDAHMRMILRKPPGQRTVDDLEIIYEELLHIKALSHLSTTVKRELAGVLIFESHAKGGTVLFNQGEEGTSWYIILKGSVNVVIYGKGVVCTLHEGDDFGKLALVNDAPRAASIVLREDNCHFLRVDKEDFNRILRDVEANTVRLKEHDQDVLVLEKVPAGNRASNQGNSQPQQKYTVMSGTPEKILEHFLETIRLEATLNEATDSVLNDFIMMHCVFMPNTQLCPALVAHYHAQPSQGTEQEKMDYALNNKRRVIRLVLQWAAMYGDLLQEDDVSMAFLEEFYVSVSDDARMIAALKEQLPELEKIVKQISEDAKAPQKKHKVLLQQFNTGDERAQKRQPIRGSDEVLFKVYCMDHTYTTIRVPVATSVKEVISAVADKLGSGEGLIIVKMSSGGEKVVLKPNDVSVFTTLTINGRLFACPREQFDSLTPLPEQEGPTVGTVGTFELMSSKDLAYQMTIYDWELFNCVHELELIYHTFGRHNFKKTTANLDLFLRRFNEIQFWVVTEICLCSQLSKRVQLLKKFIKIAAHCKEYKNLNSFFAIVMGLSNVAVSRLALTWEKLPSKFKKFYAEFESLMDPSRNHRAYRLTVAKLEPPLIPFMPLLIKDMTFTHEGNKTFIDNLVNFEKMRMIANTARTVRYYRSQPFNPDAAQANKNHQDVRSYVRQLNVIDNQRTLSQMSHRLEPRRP

[4] = target: Rap guanine nucleotide exchange factor 4 (Homo sapiens) (UniProt Q8WZA2); experiment: Confirmatory qHTS for antagonist of cAMP-regulated guanine nucleotide exchange factor 4 (EPAC2) (AID 1645885); further: nearly all actives have a fitted effect of over 25% in size; further: potency means the concentration at half of the fitted maximal effect
[5] = target: Rap guanine nucleotide exchange factor 3 (Homo sapiens) (UniProt O95398); experiment: Counterscreen qHTS for antagonist of cAMP-regulated guanine nucleotide exchange factor 3 (EPAC1) (AID 1645888);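 further: fluorescence loss as bound BODIPY-GDP is released from Rap1B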
Procedure, shortened: (§1)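 Rap1B–BODIPY-GDP (250 nM) with 50 uM GDP; compounds pin-transferred to 9.74 nM–152 uM final (activator) or from 7.32 nM upwards (inhibitor). Fluorescence Ex/Em 480/540 nm read at 5 and 30 min, then after adding cAMP or buffer, at room temperature.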

[6] = target: Rap guanine nucleotide exchange factor 3 (Homo sapiens) (UniProt O95398); experiment: Counterscreen qHTS for agonist of cAMP-regulated guanine nucleotide exchange factor 3 (EPAC1) (AID 1645889); further: nearly all actives have a fitted effect of over 40% in size
Procedure, shortened: as §1

CCC(C(=O)NCc1ccc(OC)c(OC)c1)n1nc(C)c2c(C)n(-c3ccc(C)cc3)nc2c1=O (stereo not drawn)
Potency [1]: inactive | Potency [2]: inactive | Potency [3]: inactive | outcome [4]: inactive [at 12.7 µM] | Potency [5]: inactive | Potency [6]: inactive

CC(=O)N1c2ccc(S(=O)(=O)N(C)Cc3ccco3)cc2CC1C (stereo not drawn)
Potency [1]: inactive | Potency [2]: inactive | Potency [3]: inactive | Potency [4]: inactive | Potency [5]: inactive | Potency [6]: inactive

COc1cc2c(cc1OC)C(c1ccccc1Cl)N(C)CC2 (stereo not drawn)
Potency [1]: inactive | Potency [2]: inactive | activation [3]: 2.32% [at 17.1 µM, percent relative to cAMP agonist control] | Potency [4]: inactive | activity change, negative = inhibition [5]: 3.04% [at 30.8 µM] | activation [6]: 9.1% [at 30.8 µM]

Cc1cccc(C2c3[nH]c4ccccc4c3CCN2Cc2cccn2-c2ncccn2)c1 (stereo not drawn)
Potency [1]: inactive | Potency [2]: inactive | activation [3]: -1.28% [at 17.1 µM, percent relative to cAMP agonist control] | Potency [4]: inactive | activity change, negative = inhibition [5]: -4.15% [at 30.8 µM] | activation [6]: 17.6% [at 30.8 µM]

O=C(OC1CCOC1=O)c1ccc(-c2nc3ccccc3s2)s1 (stereo not drawn)
Potency [1]: inactive | Potency [2]: inactive | Potency [3]: inactive | outcome [4]: inactive [at 12.7 µM] | Potency [5]: inactive | Potency [6]: inactive

CC(NCc1cccn1C)c1ccccc1 (stereo not drawn)
Potency [1]: inactive | Potency [2]: inactive | Potency [3]: inactive | Potency [4]: inactive | Potency [5]: inactive | Potency [6]: inactive

O=C(O)CCN1C(=O)/C(=C\c2cccc(Oc3ccccc3)c2)SC1=S
Potency [1]: 26.9 µM (active) | Potency [2]: inactive | Potency [3]: inactive | Potency [4]: 21.3 µM (active) | Potency [5]: inactive | Potency [6]: inactive

CCOC(=O)c1sc2nc(-c3ccco3)c3c(c2c1N)CC(C)(C)OC3
Potency [1]: 44.7 µM (active) | Potency [2]: inactive | activation [3]: 7.15% [at 17.1 µM, percent relative to cAMP agonist control] | Potency [4]: inactive | activity change, negative = inhibition [5]: -5.49% [at 30.8 µM] | activation [6]: 25.5% [at 30.8 µM]

O=S1(=O)CCN2C(Cc3ccc(SC(F)F)cc3)=CSC2=N1
Potency [1]: inactive | Potency [2]: inactive | Potency [3]: inactive | Potency [4]: inactive | Potency [5]: inactive | Potency [6]: inactive

CCc1cccc(C)c1NC(=O)c1cc2ccccc2o1
Potency [1]: inactive | Potency [2]: inactive | Potency [3]: inactive | Potency [4]: inactive | Potency [5]: inactive | Potency [6]: inactive

O=C1NC(=Nc2ccccc2Cl)S/C1=C\c1cccc([N+](=O)[O-])c1O
Potency [1]: 21.3 µM (active) | Potency [2]: inactive | Potency [3]: inactive | Potency [4]: inactive | Potency [5]: inactive | Potency [6]: inactive

O=C(Nc1cccc(C(F)(F)F)c1)c1cccc(NS(=O)(=O)c2ccc(O)c(C(=O)O)c2)c1
Potency [1]: 60.1 µM (active) | Potency [2]: inactive | Potency [3]: inactive | Potency [4]: inactive | Potency [5]: inactive | Potency [6]: inactive

CCc1ccc(S(=O)(=O)Nc2cc3c(cc2C)n(C)c(=O)n3C)cc1
Potency [1]: inactive | Potency [2]: inactive | activation [3]: 6.63% [at 17.1 µM, percent relative to cAMP agonist control] | Potency [4]: inactive | activity change, negative = inhibition [5]: -10.1% [at 30.8 µM] | activation [6]: 18.2% [at 30.8 µM]

NNc1nc2c(Cl)ccc(Cl)c2s1
Potency [1]: inactive | Potency [2]: inactive | Potency [3]: inactive | Potency [4]: inactive | Potency [5]: inactive | Potency [6]: inactive

CCCc1cc(=O)oc2c3c(cc(OCC(=O)NCc4ccccn4)c12)OC(C)(C)CC3
Potency [1]: inactive | Potency [2]: inactive | Potency [3]: inactive | Potency [4]: inactive | Potency [5]: inactive | Potency [6]: inactive

CCn1c2ccccc2c2nnc(SCC(=O)N(C)C3CCS(=O)(=O)C3)nc21 (stereo not drawn)
Potency [1]: inactive | Potency [2]: inactive | activation [3]: 3.11% [at 17.1 µM, percent relative to cAMP agonist control] | Potency [4]: inactive | activity change, negative = inhibition [5]: 5.48% [at 30.8 µM] | activation [6]: 4.22% [at 30.8 µM]

O=c1[nH]c2cc3c(cc2cc1CN(Cc1ccccc1)Cc1nnnn1Cc1ccco1)OCCO3
Potency [1]: 42.6 µM (active) | Potency [2]: inactive | Potency [3]: inactive | Potency [4]: inactive | Potency [5]: inactive | Potency [6]: inactive

Clc1ccc(-c2cc3ccccc3nc2N2CCOCC2)cc1
Potency [1]: inactive | Potency [2]: inactive | Potency [3]: inactive | Potency [4]: inactive | Potency [5]: inactive | Potency [6]: inactive

CCc1ccccc1N(CC(=O)NCCc1ccccc1)C(=O)CCC(=O)Nc1ccccn1
Potency [1]: inactive | Potency [2]: inactive | Potency [3]: inactive | Potency [4]: inactive | Potency [5]: inactive | Potency [6]: inactive

CC1CCc2c(sc(NC(=O)Cc3ccccc3)c2C(=O)Nc2ccc(Cl)cc2)C1 (stereo not drawn)
Potency [1]: inactive | Potency [2]: inactive | Potency [3]: inactive | Potency [4]: inactive | Potency [5]: inactive | Potency [6]: inactive

Cc1ccc(S(=O)(=O)N2[C@@H](c3ccc(Cl)c(Cl)c3)C(C(=O)O)=C[C@H]2CC2CCCC2)cc1
Potency [1]: 44.7 µM (active) | Potency [2]: inactive | activation [3]: 11.3% [at 17.1 µM, percent relative to cAMP agonist control] | Potency [4]: inactive | activity change, negative = inhibition [5]: -8.49% [at 30.8 µM] | activation [6]: 18.3% [at 30.8 µM]

Cc1ccc(-c2csc(NC(=O)/C=C/c3ccco3)c2C(=O)O)cc1
Potency [1]: 25.1 µM (active) | Potency [2]: inactive | activation [3]: 5.44% [at 17.1 µM, percent relative to cAMP agonist control] | Potency [4]: inactive | activity change, negative = inhibition [5]: -12.5% [at 30.8 µM] | activation [6]: 18.5% [at 30.8 µM]

Brc1ccc(-c2csc(-c3c[nH]c4ccccc34)n2)cc1
Potency [1]: inactive | Potency [2]: inactive | activation [3]: 6.69% [at 17.1 µM, percent relative to cAMP agonist control] | Potency [4]: inactive | activity change, negative = inhibition [5]: 3.69% [at 30.8 µM] | activation [6]: 15.5% [at 30.8 µM]

N#Cc1c(-c2ccccc2)nc(SCC(=O)N2c3ccccc3Sc3ccccc32)[nH]c1=O
Potency [1]: 19 µM (active) | Potency [2]: inactive | Potency [3]: inactive | Potency [4]: inactive | Potency [5]: inactive | Potency [6]: inactive

COc1cccc(/C=C2\SC(=S)N(C(Cc3ccccc3)C(=O)O)C2=O)c1 (stereo not drawn)
Potency [1]: 47.8 µM (active) | Potency [2]: inactive | Potency [3]: inactive | Potency [4]: inactive | Potency [5]: inactive | Potency [6]: inactive

COc1cc2c(cc1OC)-c1cc(NC3CCCCC3)nc(=O)n1CC2
Potency [1]: inactive | Potency [2]: inactive | activation [3]: -2.19% [at 17.1 µM, percent relative to cAMP agonist control] | Potency [4]: inactive | activity change, negative = inhibition [5]: 14.4% [at 30.8 µM] | activation [6]: 2.97% [at 30.8 µM]

C[n+]1cc(C(=O)N2CCCCC2)ccc1/C=C/c1c[nH]c2ccccc12
Potency [1]: inactive | Potency [2]: 89.1 µM (active) | activation [3]: 10.6% [at 17.1 µM, percent relative to cAMP agonist control] | Potency [4]: inactive | activity change, negative = inhibition [5]: -7.76% [at 30.8 µM] | activation [6]: 14.5% [at 30.8 µM]

Cc1ccc2oc(=O)n(CCOc3ccccc3Cl)c2c1
Potency [1]: inactive | Potency [2]: inactive | Potency [3]: inactive | Potency [4]: inactive | Potency [5]: inactive | Potency [6]: inactive

O=C(O)c1ccc(Nc2ncnc3ccccc23)cc1
Potency [1]: inactive | Potency [2]: inactive | Potency [3]: inactive | Potency [4]: inactive | Potency [5]: inactive | Potency [6]: inactive

Cc1ccc(Sc2ccc(S(=O)(=O)Nc3ccc(C(=O)O)cc3)cc2)cc1C
Potency [1]: 67.5 µM (active) | Potency [2]: inactive | Potency [3]: inactive | Potency [4]: inactive | Potency [5]: inactive | Potency [6]: inactive

Cc1ccc(C(=O)ONc2ccc(N=NC(=O)c3ccccc3O)cc2)cc1
Potency [1]: 7.57 µM (active) | Potency [2]: inactive | Potency [3]: inactive | Potency [4]: inactive | Potency [5]: inactive | Potency [6]: inactive

CCOC(=O)c1ccc(NC(=O)CSc2nc(=O)n3cccc(C)c3n2)cc1
Potency [1]: inactive | Potency [2]: inactive | Potency [3]: inactive | Potency [4]: inactive | Potency [5]: inactive | Potency [6]: inactive

CCCCSc1nc2c(c(=O)n1CC)SC(C)C2 (stereo not drawn)
Potency [1]: inactive | Potency [2]: inactive | activation [3]: -4.2% [at 17.1 µM, percent relative to cAMP agonist control] | Potency [4]: inactive | activity change, negative = inhibition [5]: 2.79% [at 30.8 µM] | activation [6]: 5.23% [at 30.8 µM]
